Source: the supplement of paper PMC8728848
Residue numbers refer to the chain shown, from its start. About 410 targets per protein were measured; listed, in parts, are those with the strongest signals and a random draw of the rest.

Legend:
Test in all cases: glycan array binding signal (z-score within array); higher = stronger binding
[1] = molecular target: Glc(a1-3)Glc(a1-3)Glc(a1-3)Glc(a1-3)Glc; conditions: glycan notation: IUPAC condensed, linker removed
In short: (§1)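 The binding signal is a Z-score computed within each array. Data were drawn from 3228 arrays in the Consortium for Functional Glycomics database, restricted to those with a known protein sequence. Scores were averaged over arrays of the same protein sequence at different concentrations or buffers, and over linkers, and negative values can be taken as non-binding.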

[2] = molecular target: Glc(a1-3)Glc(a1-3)Glc(a1-3)Glc(a1-3)Glc(a1-3)Glc(a1-3)Glc(a1-3)Glc(a1-3)Glc(a1-3)Glc(a1-3)Glc(a1-3)Glc; conditions: glycan notation: IUPAC condensed, linker removed
In short: as §1

[3] = molecular target: Glc(b1-2)Glc(b1-2)Glc(b1-2)Glc; conditions: glycan notation: IUPAC condensed, linker removed
In short: as §1

[4] = molecular target: Glc(b1-2)Glc(b1-2)Glc(b1-2)Glc(b1-2)Glc(b1-2)Glc(b1-2)Glc(b1-2)Glc(b1-2)Glc; conditions: glycan notation: IUPAC condensed, linker removed
In short: as §1

[5] = molecular target: Glc(b1-3)Glc(b1-3)Glc(b1-3)Glc(b1-3)Glc(b1-3)Glc(b1-3)Glc(b1-3)Glc(b1-3)Glc(b1-3)Glc(b1-3)Glc(b1-3)Glc; conditions: glycan notation: IUPAC condensed, linker removed
In short: as §1

[6] = molecular target: Glc(b1-3)Glc(b1-3)Glc(b1-3)Glc(b1-3)Glc(b1-3)Glc(b1-3)Glc(b1-3)Glc(b1-3)Glc(b1-3)Glc(b1-3)Glc(b1-3)Glc(b1-3)Glc; conditions: glycan notation: IUPAC condensed, linker removed
In short: as §1

[7] = molecular target: Glc(b1-3)Glc(b1-3)[Glc(b1-6)]Glc(b1-3)Glc(b1-3)Glc(b1-3)Glc(b1-3)Glc(b1-3)Glc(b1-3)Glc; conditions: glycan notation: IUPAC condensed, linker removed
In short: as §1

Glc(b1-4)Glc(b1-4)Glc = conditions: glycan notation: IUPAC condensed, linker removed
In short: as §1

[8] = molecular target: Glc(b1-4)Glc(b1-4)Glc(b1-4)Glc(b1-4)Glc(b1-4)Glc(b1-4)Glc(b1-4)Glc; conditions: glycan notation: IUPAC condensed, linker removed
In short: as §1

[9] = molecular target: Glc(b1-6)Glc(b1-6)Glc(b1-6)Glc; conditions: glycan notation: IUPAC condensed, linker removed
In short: as §1

[10] = molecular target: Xyl(b1-4)Xyl(b1-4)Xyl(b1-4)Xyl(b1-4)Xyl(b1-4)Xyl; conditions: glycan notation: IUPAC condensed, linker removed
In short: as §1

[11] = molecular target: Gal(b1-4)GlcNAc(b1-2)Man(a1-6)[GlcNAc(b1-2)Man(a1-3)]Man(b1-4)GlcNAc(b1-4)[Fuc(a1-6)]GlcNAc; conditions: glycan notation: IUPAC condensed, linker removed
In short: as §1

[12] = molecular target: Gal(b1-4)GlcNAc(b1-2)[Gal(b1-4)GlcNAc(b1-4)]Man(a1-3)[Gal(b1-4)GlcNAc(b1-2)[Gal(b1-4)GlcNAc(b1-6)]Man(a1-6)]Man(b1-4)GlcNAc(b1-4)GlcNAc; conditions: glycan notation: IUPAC condensed, linker removed; mutation: D151N
In short: as §1

[13] = molecular target: GlcNAc(b1-2)Man(a1-3)[GlcNAc(b1-2)Man(a1-6)]Man(b1-4)GlcNAc(b1-4)GlcNAc; conditions: glycan notation: IUPAC condensed, linker removed; mutation: D151N
In short: as §1

[14] = molecular target: GlcNAc(b1-2)[GlcNAc(b1-4)]Man(a1-3)[GlcNAc(b1-2)Man(a1-6)][GlcNAc(b1-4)]Man(b1-4)GlcNAc(b1-4)GlcNAc; conditions: glycan notation: IUPAC condensed, linker removed; mutation: D151N
In short: as §1

[15] = molecular target: HexA(a1-3)GalNAc4S(b1-4)GlcA(b1-3)GalNAc4S(b1-4)GlcA(b1-3)GalNAc4S(b1-4)GlcA(b1-3)GalNAc4S(b1-4)GlcA(b1-3)GalNAc4S(b1-4)GlcA(b1-3)GalNAc4S(b1-4)GlcA(b1-3)GalNAc4S(b1-4)GlcA(b1-3)GalNAc4S; conditions: glycan notation: IUPAC condensed, linker removed; mutation: D151N
In short: as §1

[16] = molecular target: Gal(b1-4)GlcNAc(b1-2)Man(a1-6)[Man(a1-3)]Man(b1-4)GlcNAc(b1-4)GlcNAc; conditions: glycan notation: IUPAC condensed, linker removed; mutation: Y104F
In short: as §1

[17] = molecular target: Gal(b1-4)GlcNAc(b1-2)[Gal(b1-4)GlcNAc(b1-4)]Man(a1-3)[Fuc(a1-3)[Gal(b1-4)]GlcNAc(b1-2)Man(a1-6)]Man(b1-4)GlcNAc(b1-4)GlcNAc; conditions: glycan notation: IUPAC condensed, linker removed; mutation: Y104F
In short: as §1

[18] = molecular target: Glc(b1-3)Glc(b1-3)Glc(b1-3)Glc(b1-3)Glc(b1-3)Glc; conditions: glycan notation: IUPAC condensed, linker removed; mutation: Y104F
In short: as §1

Man(a1-3)Man(b1-4)GlcNAc = conditions: glycan notation: IUPAC condensed, linker removed; mutation: Y104F
In short: as §1

[19] = molecular target: Xyl(b1-2)[Man(a1-3)][Man(a1-6)]Man(b1-4)GlcNAc(b1-4)GlcNAc; conditions: glycan notation: IUPAC condensed, linker removed; mutation: Y104F
In short: as §1

B1: laminarinase (Bacillus halodurans), Q9KBL8 (protein)
chain: EETIELEGEVIPARLLSTKVKALNYDDYHNVLIDRCVEGGESIRGLGDGSWIAFHDINLEQPTNLLTVRAANENKQAVLEIRADRVDGPLVSQSVIPPTGGLQAWTTVTAQVNGETSEIRDLYLVFKGEFQLSWFSFS
glycan array binding signal (z-score) [1]: -0.688
glycan array binding signal (z-score) [2]: -0.654
glycan array binding signal (z-score) [3]: 0.121
glycan array binding signal (z-score) [4]: 2.57
glycan array binding signal (z-score) [5]: 2.38
glycan array binding signal (z-score) [6]: 2.46
glycan array binding signal (z-score) [7]: 2.85
glycan array binding signal (z-score) (Glc(b1-4)Glc(b1-4)Glc): -0.573
glycan array binding signal (z-score) [8]: -0.428
glycan array binding signal (z-score) [9]: -0.324
glycan array binding signal (z-score) [10]: -0.466

B2: ZG16p (Homo sapiens), O60844 (protein)
chain: ARSSSYSGEYGGGGGKRFSHSGNQLDGPITALRVRVNTYYIVGLQVRYGKVWSDYVGGRNGDLEEIFLHPGESVIQVSGKYKWYLKKLLFVTDKGRYLSFGKDSGTSFNAVPLHPNTVLRFISGRSGSLINAIGLHWDVYPSSCSRC
glycan array binding signal (z-score) ([11]; mutation: D151N): -0.565
glycan array binding signal (z-score) [12]: -0.44
glycan array binding signal (z-score) [13]: -0.565
glycan array binding signal (z-score) [14]: -0.565
glycan array binding signal (z-score) [15]: 5.03

B3: ZG16p (Homo sapiens), O60844 (protein)
chain: B2 chain with Y84F, N131D
glycan array binding signal (z-score) ([11]; mutation: Y104F): -0.485
glycan array binding signal (z-score) [16]: -0.485
glycan array binding signal (z-score) [17]: -0.485
glycan array binding signal (z-score) [18]: 2.84
glycan array binding signal (z-score) (Man(a1-3)Man(b1-4)GlcNAc): 0.015
glycan array binding signal (z-score) [19]: -0.331
